Sm TGR block: blocks Schistosoma mansoni thioredoxin glutathione reductase. Potency, µM (top dose mostly 114 µM), for inactives: at the top dose activity change, negative = inhibition, usual class: inhibitors. actives 3% (n = 360,000). AID 485364. Q962Y6. purified TGR, DTNB reduction, TNB absorbance 405 nm; further: on the % scale 0 is the no-effect control and ±100 the full control effect; nearly all actives have a fitted effect of over 60% in size
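Kinetic colorimetric format: TGR-catalysed, NADPH-driven DTNB reduction monitored via TNB absorbance. Enzyme dispensed at 20 nM; compound exposure 15 min at room temperature before reaction start.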
Pf growth 48h: inhibits P. falciparum growth in the first generation, 48 h | P. falciparum luciferase growth in erythrocytes, 48 h | Potency, µM (titrated, usually from 28.7 µM), for inactives: at the top dose activity change, negative = inhibition, most hits filed as inhibitors | actives 5.9% (n = 310,000); further: on the % scale 0 is the no-effect control and ±100 the full control effect
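Erythrocytes infected with P. falciparum carrying an integrated firefly luciferase reporter (2% hematocrit, 0.1% parasitemia final) were exposed to compounds in RPMI 1640 with 0.5% Albumax at 37 C, 5% CO2. Growth inhibition was scored as reduced luminescence.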
SARS PLP yeast: inhibitors of SARS-CoV papain-like protease in yeast; S. cerevisiae expressing SARS-CoV PLpro, growth rescue; Potency, µM (series often up to 32.9 µM), without a hit: at the top dose activity, positive = growth rescue, hits mostly activators; actives 0.19% (n = 330,000); AID 485353; calls by dose curve; further: 0% is about no effect; nearly all actives have a fitted effect of over 55% in size
Pf growth 96h: P. falciparum growth inhibition at 96 hour, primary screen for plastid delayed-death inhibitors. P. falciparum luciferase reporter growth, 96 h. Potency, µM (doses to about 28.7 µM), for inactives: at the highest dose activity change, negative = inhibition, actives largely listed as inhibitors. actives 6.9% (n = 320,000); further: on the % scale 0 is the no-effect control and ±100 the full control effect
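P. falciparum expressing integrated firefly luciferase grown in erythrocytes (2% hematocrit, 0.05% parasitemia final) with compounds for 96 hours at 37 C, 5% CO2. Growth inhibition read as loss of luminescence after adding luciferase detection reagent.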
Active calls of the source: *; i = inactive; ? = inconclusive; nt = not tested or not shown. Rows were chosen to be rich in hits. Some 12% of all compounds tested hit in one or more screens of this group. Unless noted, the call rests on the fitted dose curve; in most records, active means well fitted curve in the direction sought with a large enough effect; inconclusive means small, poorly fitted or top-dose-only effect, or another doubt; inactive means no such curve, though single readings can be large; an effect the other way counts as inactive or inconclusive. Potency means the concentration at half of the fitted maximal effect.

SMILES	Sm TGR block	Pf growth 48h	SARS PLP yeast	Pf growth 96h
CCc1ccccc1NC(=O)CN1C(=O)c2cccnc2Sc2ccccc21	-9%	nt	nt	nt
Cc1ccc(O)c(CNc2cccc3cccnc23)c1	0%	?	-5%	?
CCCCCn1c(CNC(=O)c2cccs2)nc2ccccc21	-4%	?	-3%	0.59µM*
CCn1c(SCC(=O)c2cccs2)nnc1-c1cccs1	0%	28%	-4%	113%
COc1ccc2nc(/C(C#N)=C\c3ccc(Oc4ccc([N+](=O)[O-])cn4)cc3)[nH]c2c1	-13%	15µM*	7%	?
COc1ccc(-c2csc3nc(C)nc(N4CCCCC4)c23)cc1OC	-3%	?	-3%	4.7µM*
O=C(N/N=C/c1ccc([N+](=O)[O-])o1)c1sc2ccccc2c1Cl	-16%	?	-21%	1.7µM*
CCOc1ccc(C2c3c(oc4ccccc4c3=O)C(=O)N2CCCN2CCOCC2)cc1OCC (centres undefined)	22µM*	nt	-3%	19%
Cc1ccc(C)c(CS(=O)(=O)c2cn(CC(=O)N(C(C)C)C(C)C)c3ccccc23)c1	-2%	nt	nt	nt
CCCOc1ccc(C(=O)NC(=S)NCc2cccnc2)cc1	?	7%	-9%	-19%
CC(C)(C)c1ccc(C(=O)N2CCCN(c3ccc([N+](=O)[O-])cn3)CC2)cc1	9%	?	1%	12µM*
Cc1ccc(CNC(=O)c2cccc(NC(=O)N3CCSc4ncccc43)c2)cc1	3%	nt	nt	nt
COc1ccc(-c2nsc(NC(=O)c3oc4cc(C)c(C)cc4c3C)n2)cc1	1%	nt	nt	nt
CC12CCC(c3nnc(SCc4ccc(Cl)cc4)nc31)C2(C)C (centres undefined)	-5%	-12%	-18%	4.1µM*
COc1ccc(C2CC(c3c(-c4ccccc4)c4cc(Cl)ccc4[nH]c3=O)=NN2S(C)(=O)=O)cc1OC (centres undefined)	-3%	10µM*	2%	?
Cc1ccc(-n2nc3ccc(N)cc3n2)cc1	-24%	58%	-11%	22%
O=C(CSc1nnc2ccc(-c3ccco3)nn12)Nc1ccccc1F	11µM*	55%	nt	1%
CCc1cc2cc(C(=O)Nc3ccccc3F)sc2s1	?	204%	-3%	9.3µM*
O=C(Cn1ccc2ccccc2c1=O)NCCC(=O)N1CCN(c2cccc(Cl)c2)CC1	-8%	nt	-3%	7.4µM*
Cc1ccc(NC(=O)CN(C)C(=O)c2cc(-c3ccco3)nc3ccccc23)cc1	6.3µM*	10µM*	2%	?
CC(Oc1ccc2c(c1)oc(=O)c1ccccc12)C(=O)NCCN1CCOCC1 (centres undefined)	-1%	16%	-4%	-2%
COc1ccc(-c2cn(-c3ccc(C)c(Cl)c3)c(=S)[nH]2)cc1OC	?	10µM*	-2%	63%
CN(C)C(=O)CCC(=O)N1CCCC(C(=O)c2ccc3c4c(cccc24)CC3)C1 (centres undefined)	8%	-2%	1%	15µM*
CCC(C)NC(=O)Cn1c(=O)n(CCCCC(=O)NCc2ccco2)c(=O)c2ccccc21 (centres undefined)	0%	nt	0%	?
O=C(c1ccco1)N1CCN(C(=O)c2ccc(CS(=O)c3ccc(Cl)cc3)o2)CC1 (centres undefined)	40µM*	8%	9%	?
SMILES	Sm TGR block	Pf growth 48h	SARS PLP yeast	Pf growth 96h
O=C(CSc1nnc(Cn2nnc(-c3ccccc3)n2)n1-c1ccccc1)Nc1ccc(F)cc1	4%	9.3µM*	5%	nt
Cc1ccc(C(=O)NCc2ccc(Cl)cc2)cc1S(=O)(=O)N1CCCCC1	-5%	?	-1%	?
O=c1c(C(c2ccc(F)cc2)c2c(O)nc3n(c2=O)CCS3)c(O)nc2n1CCS2	0.79µM*	18%	2%	17%
CCOC(=O)c1sc(NC(=S)NC(=O)c2ccc(OC)cc2)nc1C	0%	34%	0%	2.9µM*
Cc1cccc(C(=O)Oc2ccccc2C2C[C@]3(C)CC(=O)NC3N2C(=O)c2cccc(C)c2)c1 (some centres undefined)	1%	nt	6%	5.9µM*
O=C(CSc1cccc2cccnc12)Nc1cccc(S(=O)(=O)N2CCOCC2)c1	-25%	?	-2%	?
CCNC(=O)N1C(=O)C2(OCCO2)c2ccccc21	5%	28%	-9%	nt
Cc1cccc(NC(=O)CN2CCN(C(=O)C3CCCO3)CC2)c1C (centres undefined)	-1%	23%	-5%	?
O=C(Nc1nc2n(n1)C(c1ccccc1)CC(c1ccc(Cl)cc1)N2)c1ccco1 (centres undefined)	-23%	13µM*	0%	?
